Where “and” joins values, the source holds several entries; their conditions need not be identical. Equal values may be shown once. Screen size: about 5,500 compounds; about 2,000 (36%) were called active. Inconclusive results (about 18%) are left out. No stated cut-off is given here; in the data, active means normalized growth mostly below about 0.91 (no sharp cut-off); inconclusive means no clear call, values can overlap the other calls; inactive means mostly above about 0.92. Some of the results follow.
Assay: chemical genetic growth profiling, strain panel (AID 1159580);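 further: tested at 20 µM; growth read once vehicle control cultures reached saturation at 30 °C; 1 = growth at the plate median or of vehicle wells; lower values mean less growth of the strain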
Settings: S. cerevisiae deletion strains, growth OD

Measured: normalized growth

CCCc1nc(C(C)(C)O)c(C(=O)OCc2oc(=O)oc2C)n1Cc1ccc(-c2ccccc2-c2nn[nH]n2)cc1
inactive: locus YAL013W, strain DEP1, hits give low values 0.99 | locus YAL021C, strain ccr4, hits give low values 0.976 | locus YAL026C, strain drs2, hits give low values 0.966 | locus YAL030W, strain snc1, hits give low values 0.955 | locus YBL061C, strain skt5, hits give low values 0.979 | locus YBR009C, strain hhf1, hits give low values 1 | locus YBR021W, strain FUR4, hits give low values 0.987 | locus YBR023C, strain chs3, hits give low values 0.961 | locus YBR171W, strain sec66, hits give low values 0.957 | locus YBR229C, strain ROT2, hits give low values 0.989 | locus YBR231C, strain swc5, hits give low values 0.974 | locus YBR279W, strain paf1, hits give low values 0.973 | locus YCL011C, strain gbp2, hits give low values 0.945 | locus YCL016C, strain dcc1, hits give low values 0.994 | locus YCL029C, strain bik1, hits give low values 0.982 | locus YCL069W, strain vba3, hits give low values 0.987 | locus YCR088W, strain abp1, hits give low values 0.977 | locus YDL005C, strain med2, hits give low values 0.983 | locus YDL035C, strain GPR1, hits give low values 1 | locus YDL040C, strain nat1, hits give low values 0.976 | locus YDL074C, strain BRE1, hits give low values 1.01 | locus YDL101C, strain DUN1, hits give low values 0.991 | locus YDL134C, strain PPH21, hits give low values 0.986 | locus YDL185W, strain tfp1, hits give low values 0.983 | locus YDL192W, strain arf1, hits give low values 0.985 | locus YDR001C, strain nth1, hits give low values 0.945 | locus YDR069C, strain doa4, hits give low values 0.956 | locus YDR101C, strain arx1, hits give low values 0.994 | locus YDR137W, strain rgp1, hits give low values 0.943 | locus YDR150W, strain NUM1, hits give low values 1 | locus YDR159W, strain sac3, hits give low values 0.933 | locus YDR162C, strain NBP2, hits give low values 1 | locus YDR195W, strain ref2 0.922 | locus YDR297W, strain sur2, hits give low values 0.981 | locus YDR318W, strain mcm21, hits give low values 0.994 | locus YDR334W, strain swr1, hits give low values 0.945 | locus YDR335W, strain msn5, hits give low values 0.952 | locus YDR388W, hits give low values 0.987 | locus YDR392W, strain spt3, hits give low values 1.02 | locus YDR502C, strain sam2, hits give low values 0.986 | locus YEL003W, strain gim4, hits give low values 0.972 | locus YEL037C, strain rad23, hits give low values 0.968 | locus YEL061C, strain CIN8 (second series), hits give low values 0.955 | locus YEL061C, strain CIN8, hits give low values 1.01 | locus YER015W, strain faa2, hits give low values 0.99 | locus YER016W, strain bim1, hits give low values 0.967 | locus YER110C, hits give low values 0.985 | locus YER111C, strain swi4, hits give low values 0.965 | locus YER155C, strain BEM2 (second series), hits give low values 0.906 | locus YER155C, strain BEM2, hits give low values 1.02 | locus YER167W, strain BCK2, hits give low values 0.99 | locus YFR010W, strain ubp6, hits give low values 0.967 | locus YGL078C, strain dbp3, hits give low values 0.99 | locus YGL086W, strain mad1, hits give low values 0.986 | locus YGL167C, strain pmr1, hits give low values 0.957 | locus YGL173C, strain kem1, hits give low values 0.985 | locus YGL227W, strain vid30, hits give low values 0.96 | locus YGL240W, strain doc1, hits give low values 0.949 | locus YGL248W, strain PDE1, hits give low values 0.99 | locus YGL253W, strain hxk2, hits give low values 0.962 | locus YGR078C, strain PAC10, hits give low values 1.02 | locus YGR135W, strain pre9, hits give low values 0.995 | locus YGR229C, strain SMI1, hits give low values 1 | locus YGR252W, strain gcn5, hits give low values 1.02 | locus YHR013C, strain ard1, hits give low values 0.978 | locus YHR027C, strain rpn1, hits give low values 0.973 | locus YHR030C, strain SLT2, hits give low values 0.99 and 0.967 | locus YHR079C, strain IRE1 (second series), hits give low values 0.984 | locus YHR079C, strain IRE1, hits give low values 0.954 | locus YHR094C, strain hxt1, hits give low values 0.989 | locus YHR129C, strain ARP1, hits give low values 0.987 | locus YHR142W, strain chs7, hits give low values 1 | locus YHR200W, strain rpn10, hits give low values 0.981 | locus YIL066C, strain RNR3, hits give low values 0.994 | locus YIL073C, strain SPO22, hits give low values 1.02 | locus YIL125W, strain kgd1, hits give low values 0.989 | locus YIR030C, strain dcg1, hits give low values 0.982 | locus YJL092W, strain hpr5, hits give low values 0.982 | locus YJL095W, strain BCK1 (second series), hits give low values 0.973 | locus YJL095W, strain BCK1, hits give low values 0.987 and 0.988 | locus YJL115W, strain asf1, hits give low values 0.967 | locus YJL129C, strain trk1, hits give low values 0.965 | locus YJL134W, strain LCB3, hits give low values 0.994 | locus YJL154C, strain vps35, hits give low values 0.966 | locus YJL164C, strain tpk1, hits give low values 0.996 | locus YJL166W, strain qcr8, hits give low values 0.966 | locus YJL168C, strain set2, hits give low values 0.997 | locus YJL187C, strain SWE1 (second series), hits give low values 0.987 | locus YJR043C, strain POL32, hits give low values 0.997 | locus YJR066W, strain TOR1, hits give low values 0.931 | locus YJR075W, strain HOC1, hits give low values 1.01
